In all, about 33,000 sequences were measured (“E-score (-0.5 to 0.5)”: median about -0.032, highest 2% from about 0.36 on). Only a selection was taken, and the highest values are over-represented in it overall.
These sequences were tested against T1, Sko1 (UniProt Q02100) (assay: PBM E-score (8-mer binding enrichment) (E-score (-0.5 to 0.5)); higher = stronger / more preferred TF binding). Conditions: protein concentration: 200 nM; construct: GST-full length.
T1 sequence: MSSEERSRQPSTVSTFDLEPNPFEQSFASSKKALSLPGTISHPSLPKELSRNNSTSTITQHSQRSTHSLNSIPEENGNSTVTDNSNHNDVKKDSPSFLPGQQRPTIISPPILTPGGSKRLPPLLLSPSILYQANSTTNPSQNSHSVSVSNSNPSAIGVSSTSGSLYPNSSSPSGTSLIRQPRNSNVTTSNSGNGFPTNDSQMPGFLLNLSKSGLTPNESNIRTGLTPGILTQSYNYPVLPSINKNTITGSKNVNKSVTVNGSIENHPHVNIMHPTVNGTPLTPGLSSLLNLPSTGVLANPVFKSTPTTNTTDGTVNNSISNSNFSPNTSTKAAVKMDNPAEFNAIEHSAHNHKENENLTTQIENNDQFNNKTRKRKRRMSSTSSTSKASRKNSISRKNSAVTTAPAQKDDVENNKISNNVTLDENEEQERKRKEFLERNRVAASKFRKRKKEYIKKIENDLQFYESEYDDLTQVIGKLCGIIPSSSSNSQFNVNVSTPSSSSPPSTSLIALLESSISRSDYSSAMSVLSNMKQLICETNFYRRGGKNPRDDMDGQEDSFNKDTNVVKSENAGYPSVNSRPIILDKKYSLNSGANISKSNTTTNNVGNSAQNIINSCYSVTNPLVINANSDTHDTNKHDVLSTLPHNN
Description: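 Universal 'all 10-mer' protein binding microarrays (Agilent AMADID 015681) probed with GST-tagged S. cerevisiae TFs (full-length or DBD) made by in vitro transcription/translation (PURExpress), about 100-200 nM. Bound TF was detected with fluorescent anti-GST. Each ungapped 8-mer (which stands for itself and its reverse complement) is scored by the PBM enrichment score (E-score), a modified Wilcoxon-Mann-Whitney statistic from -0.5 to +0.5, computed with the Universal PBM Analysis Suite. Scale: above 0.35 generally sequence-specific binding.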

Row | Sequence | PBM E-score
1 | CTTTGGGC | -0.121
2 | CCCTGATA | -0.149
3 | CTACGGAG | -0.193
4 | GTTCGCGA | 0.133
5 | CGTACGCA | 0.332
6 | GACGGGCA | -0.145
7 | ACGCAACC | 0.379
8 | GTACGAAC | 0.284
9 | TGATGTAA | 0.434
10 | AACGCAAA | 0.175
11 | CTTCAATA | 0.197
12 | ACCCCATG | -0.0741
13 | TCGTGACA | 0.129
14 | AACGCACG | 0.31
15 | ACCGTACA | 0.0593
16 | CTGTCGTC | 0.21
17 | CCTAACGC | 0.0788
18 | CGTGAATC | 0.13
19 | CATTTGCG | 0.179
20 | CGACGTAG | 0.368
21 | GGAGGCCC | -0.241
22 | ACGTAAGG | 0.464
23 | TAGCTACA | 0.13
24 | CTAGTTAC | 0.099
25 | CCGGACTC | -0.16

Row | Sequence | PBM E-score
26 | CTTACGAA | 0.275
27 | ACGACGCG | 0.148
28 | CAAACGCA | 0.0771
29 | AACTCCTT | -0.0253
30 | ACCACAAA | 0.0563
31 | AAGACCTG | -0.147
32 | AGTGACCA | -0.178
33 | ACACCACG | 0.063
34 | ACGAGATA | 0.207
35 | CACGTAGG | 0.396
36 | ATTTCAAC | 0.0828
37 | GTGTCAGA | -0.06
38 | GGCTACAA | -0.0783
39 | ACGTAGTG | 0.452
40 | GACACGCC | 0.0381
41 | GGGTCAGA | -0.219
42 | GTAATCTA | 0.394
43 | ATGCGTAG | 0.3
44 | CCCGATAC | -0.0866
45 | TATCTGGA | -0.215
46 | ATGGCGTG | 0.336
47 | ATGGAGGG | -0.334
48 | ATAGTTAC | 0.212
49 | AGCTAACA | -0.0839
50 | ACGTGGAA | 0.311

Row | Sequence | PBM E-score
51 | GAAACACC | 0.02
52 | CACGCACA | 0.222
53 | GATTACTA | 0.204
54 | CCCGGTAA | -0.206
55 | AATGCCCA | -0.173
56 | ACTTCGGC | -0.00736
57 | AGCGTATC | -0.0128
58 | ATCAGTCA | 0.119
59 | ACTTATTA | 0.157
60 | GGTAACTA | 0.0515
61 | CTTACGCA | 0.427
62 | TAGGTTCA | -0.0685
63 | AGTCACTA | 0.0867
64 | CTTGATGC | -0.116
65 | GTTGAGCA | 0.0589
66 | AGTACATC | 0.142
67 | CATACGCA | 0.392
68 | CTCGTATA | 0.0394
69 | CCATGACG | 0.475
70 | AGTCATAC | 0.262
71 | CGCCGTGC | -0.189
72 | CTCTGATA | 0.0155
73 | ACGTGTCG | 0.385
74 | AGCTAATG | 0.114
75 | AAATTGAG | -0.0473

Row | Sequence | PBM E-score
76 | ACAACCGG | -0.197
77 | GTCATTGA | 0.416
78 | CAACATTC | -0.167
79 | CGTCGTTA | 0.153
80 | AAGAAGGT | -0.0729
81 | AAGGATGG | 0.00772
82 | CGCATACG | 0.378
83 | ACAGCTGT | -0.245
84 | AGACGTCG | 0.21
85 | AAGACCCC | -0.274
86 | CATCTTAC | 0.228
87 | CGTTATTA | 0.303
88 | CCACACAG | -0.208
89 | ATGTAATA | 0.376
90 | CTCGTAAC | 0.253
91 | CCGATTAC | 0.0359
92 | GTGTCATA | 0.298
93 | ATAACGTG | 0.377
94 | AAGTGATC | 0.112
95 | GGTATACA | 0.0243
96 | CTACGAAG | -0.0419
97 | CCTACGAC | 0.0224
98 | CTCGTCAA | 0.0618
99 | AGCACATA | 0.0436
100 | GTGCCAAA | -0.0151

Row | Sequence | PBM E-score
101 | ATGAGCGA | 0.102
102 | GCATCATA | 0.366
103 | GACGCGTA | 0.388
104 | CGTCACCC | 0.409
105 | ATAAGGAG | -0.159
106 | ATGTCAGC | 0.129
107 | ACAGGTTC | -0.291
108 | AAAGACGT | 0.448
109 | CGCCCTGC | -0.236
110 | TCACGCAA | 0.384
111 | CGCCTACC | -0.145
112 | AATTTCAG | 0.0849
113 | GTGCGTGA | 0.274
114 | ATATGCCA | -0.0891
115 | GCGACGAA | 0.0338
116 | ATCGAAGG | 0.0197
117 | CCCAGCGC | -0.229
118 | GCGCCCGC | -0.165
119 | TACCATCA | -0.0837
120 | CCGTAGTC | -0.266
121 | ACACGTAT | 0.463
122 | AACCACGA | -0.0344
123 | GTTCGTCA | 0.367
124 | GGGCAATA | -0.14
125 | CACGTTAG | 0.2

Row | Sequence | PBM E-score
126 | AGGTGCTA | -0.0841
127 | ACCTGTGA | 0.115
128 | ACCCGTAA | -0.00679
129 | AGAAACTG | 0.0191
130 | CTATAGGA | 0.0338
131 | ACCGCTTA | -0.00218
132 | AGACAGTG | -0.112
133 | GCTACGTA | 0.456
134 | AGTTACGC | 0.317
135 | GATCAAAA | 0.0898
136 | AATCGTCT | 0.0851
137 | CAAACCTG | -0.0692
138 | AGCAGGGC | -0.225
139 | ACCGTCAG | -0.0341
140 | TCGTATCA | 0.241
141 | ACACTACA | 0.167
142 | CCACGTGA | 0.339
143 | ACGTGTAC | 0.409
144 | GCGTATAA | 0.271
145 | CCCACGCA | 0.109
146 | AGTCACGC | 0.167
147 | GACGTTGA | 0.269
148 | GCAAGTCA | 0.00337
149 | AGTACGAA | 0.312
150 | GGCACGGA | -0.233

Row | Sequence | PBM E-score
151 | ACGATGAC | 0.336
152 | AGGAGATC | -0.214
153 | GCAACGAA | 0.148
154 | CTTCGTGA | 0.186
155 | CACGTACC | 0.407
156 | ACGCACAT | 0.387
157 | CTACGCAG | 0.274
158 | CTACATCA | 0.375
159 | TCTCGTAA | 0.276
160 | GTTACAAA | 0.213
161 | ACGTTCGA | 0.248
162 | GTCATAGA | 0.406
163 | ATTACGCA | 0.47
164 | AGTGCTGG | -0.111
165 | AACGCAAG | 0.0717
166 | CTGGTTAC | -0.00958
167 | ATGCTCGA | 0.00694
168 | ACGACGTA | 0.446
169 | ACTGGTTC | -0.132
170 | CACCACCG | -0.248
171 | ATCTAGAG | -0.0987
172 | AGTGACGG | 0.146
173 | AAAACAGT | 0.0855
174 | ACGTTATC | 0.413
175 | GCGTAAAC | 0.281

Row | Sequence | PBM E-score
176 | CATCCCTC | -0.245
177 | TCACGTCA | 0.484
178 | GGACGTAC | 0.275
179 | GCCCGTAA | 0.172
180 | CTGCGTTA | 0.0283
181 | ATGTCAAG | 0.187
182 | CCGTGATC | -0.255
183 | AATAACGT | 0.426
184 | ATTCGTCA | 0.464
185 | AGTCCCTG | -0.259
186 | CTTGACGC | 0.262
187 | AGCACGTG | 0.397
188 | AGAACGTG | 0.246
189 | AGGTACCT | -0.19
190 | AGTAAGGC | -0.0198
191 | CCTCTGCA | -0.229
192 | CGATCCGC | -0.0715
193 | GCTACGAA | 0.239
194 | GATCGTCA | 0.321
195 | CCTCATAG | 0.1
196 | ACTAAAGG | -0.0392
197 | ATGCGTCA | 0.467
198 | AATACGCC | 0.198
199 | CTTGGGTC | -0.348
200 | ACTACGTG | 0.415

Row | Sequence | PBM E-score
201 | ACATAGGG | -0.181
202 | GTATGCAA | 0.177
203 | GTCTGATA | -0.114
204 | AGGCGCGG | -0.242
205 | ATCATACA | 0.257
206 | ACAAACCA | -0.0895
207 | ACATATGT | 0.29
208 | ACCTAACA | 0.056
209 | CGTGCGTC | 0.388
210 | CACCTTTC | -0.223
211 | ATGATCTG | 0.151
212 | AAACGGGC | -0.131
213 | CCTGCGGC | -0.427
214 | CCGTACTA | 0.00949
215 | GTACCCCA | -0.19
216 | CACTTTGG | -0.0531
217 | AACGTAGT | 0.414
218 | CACGCATA | 0.0358
219 | ACGTCGAG | 0.254
220 | CTGATCGC | -0.0786
221 | GTCATAAA | 0.364
